Measurements as given in PubChem BioAssay (NCATS).
Results filed as inconclusive are left out. Active and inactive are the calls of the source. Calls come from the whole dose curve; as a rule, active = well fitted inhibition curve with a large enough effect; inconclusive = small, poorly fitted or top-dose-only effect; inactive = no such curve, though single readings can be large or run the other way.

experiment: S16 Schwann cell PMP22 intronic element firefly luciferase assay (AID 624032); details: S16 rat Schwann cells, PMP22 element FLuc, 24 h; series mostly up to 57.5 µM; activity change, negative = inhibition: at the top concentration; note: nearly all actives have a fitted effect of over 30% in size
Excerpt: Charcot-Marie-Tooth-Association [CMTA]
National Center for Advancing Translational Sciences [NCATS]
Charcot-Marie-Tooth (CMT) disease was first characterized by Jean-Martin Charcot and Pierre Marie in France and, independently, by Howard Henry Tooth in England in 1886. CMT is one of the most common inherited neurological diseases, affecting approximately 1 in 2,500 Americans. […] The most prevalent type of CMT is known as CMT1A and caused by a duplication of the PMP22 gene which leads to over-expression of this protein. PMP22 is a glycosylated intrinsic membrane protein accounting for 2-5% of the myelin protein content, and its over-expression results in demyelination and subsequently axonal loss.
A pair of cellular transcription-based assays was developed in the S16 rat Schwann cell lines (Hai, M., et al., 2002) stably transfected with orthogonal reporters - firefly luciferase (Fluc) and beta-lactamase (beta-Lac) - whose expression is driven by an intronic regulatory element of the PMP22 gene (Jones, E.A., et al., 2011) to recapitulate endogenous expression of PMP22. The current assay employs Fluc to report on PMP22 expression. A comprehensive library of approved drugs, the NCGC Pharmaceutical Collection (Huang, R., et al., 2011), was screened in the cross-validating platform of the orthogonal reporter assays to identify drug modulators inhibitory towards PMP22 expression.
A set of counter-screens was devised to address non-specific activity of the library. An ATP-dependent CellTiter-Glo assay (developed by Promega Corp) was utilized to control cell viability. In addition, biochemical Fluc enzyme assay was performed to assess direct inhibition of the Fluc enzymatic activity.
Hai, M., Muja, N., DeVries, G.H., Quarles, R.H. and Patel, P.I. Comparative analysis of Schwann cell lines as model systems for myelin gene transcription studies. J Neurosci Res, 2002. 69(4): pp 497-508
Huang, R., Southall, N., Wang, Y., Yasgar A., Shinn P., Jadhav, A. , Nguyen, D.-T. and Austin, C.P., The NCGC pharmaceutical collection: a comprehensive resource of clinically approved drugs enabling repurposing and chemical genomics. Sci Transl Med, 2011. 3(80): p. 80ps16.
S16 Schwann cell PMP22 intronic element firefly luciferase assay
The FLuc-expressing S16 cells were seeded in white solid 1536-well plates at between 500-750 cells/4uL in DMEM medium containing 10% FBS, w/o phenol red. After overnight incubation at 37 degree Celsius/5% C02, 23 nL of compounds or DMSO were delivered to each well using a pin tool, followed by 24h-incubation at 37 degree Celsius/5% C02. Then 4 uL ONE-Glo luminescent substrate mix (Promega) was added to each well. Luminescence was measured on a ViewLux plate reader (Perkin Elmer). The % activity was determined by normalizing to the average readings of PTC124 (a positive control) - treated cells relative to DMSO-treated cells (0% Activity). The concentration-effect curves were then classified based on curve quality (r2), response magnitude and degree of measured activity.
Potency is the fitted concentration of half-maximal effect.

Row | SMILES | activity change, negative = inhibition | Potency
1 | [Cl][In]([Cl])[Cl] | 2.18% (inactive) | 
2 | CNCCCC1c2ccccc2C=Cc2ccccc21 |  | 12.3 µM (active)
3 | O=c1cc[nH]c(=O)[nH]1 | -0.348% (inactive) | 
4 | CC(C(O)c1ccc(O)cc1)N1CCC(Cc2ccccc2)CC1 (stereo not given) |  | 25.6 µM (active)
5 | CSc1ccc2c(c1)N(CCC1CCCCN1C)c1ccccc1S2 (stereo not given) |  | 28.7 µM (active)
6 | O=C1c2c(O)cccc2Cc2cccc(O)c21 | 1.87% (inactive) | 
7 | CC1(C)CO[C@@H](CC(=O)O)CN1 | 7.85% (inactive) | 
8 | CC1(C)OC(=O)NC1=O | 25.4% (inactive) | 
9 | O=C(O)c1ccccn1 | -6.22% (inactive) | 
10 | NC(=O)N/N=C/c1ccc([N+](=O)[O-])o1 |  | 10.2 µM (active)
11 | C[C@H](N)[C@H](O)c1cccc(O)c1 | -13.9% [at 25.7 µM] (inactive) | 
12 | Cc1c(O)cccc1C(=O)N[C@@H](CSc1ccccc1)[C@H](O)CN1C[C@H]2CCCC[C@H]2C[C@H]1C(=O)NC(C)(C)C |  | 8.09 µM (active)
13 | CC(O)COc1ccccc1 (stereo not given) | 28.3% (inactive) | 
14 | Nc1ccc(S(=O)(=O)Nc2nccs2)cc1 | 26.6% (inactive) | 
15 | O=C(O)CN1C(=O)c2cccc3cccc(c23)C1=O | -28% (inactive) | 
16 | NC(=O)NC(=O)Cc1ccccc1 | -21.7% (inactive) | 
17 | CC[C@@]1(c2ccccc2)NC(=O)N(C)C1=O | 10.4% (inactive) | 
18 | CCOC(=O)[C@H](CCc1ccccc1)N[C@@H](C)C(=O)N1C(=O)N(C)C[C@H]1C(=O)O | -1.27% (inactive) | 
19 | CC1(C)[C@@H]2CC[C@@]1(C)C(=O)C2 |  | 2.56 µM (active)
20 | CCN(CC)CCSC(=O)C(c1ccccc1)c1ccccc1 |  | inactive

Row | SMILES | activity change, negative = inhibition | Potency
21 | CC(=O)NC(Cc1ccccc1)C(=O)O (stereo not given) | -12.4% (inactive) | 
22 | Cn1c(=O)c2c(ncn2CC2OCCO2)n(C)c1=O | -17.1% (inactive) | 
23 | Cc1ccc(C(C)C)cc2c(C)ccc1-2 | -13.2% (inactive) | 
24 | C#CCN(C)Cc1ccccc1 | 17.8% [at 25.7 µM] (inactive) | 
25 | CC1=C(CC(=O)O)c2cc(F)ccc2/C1=C\c1ccc(S(C)=O)cc1 (stereo not given) | -21.8% (inactive) | 
26 | Nc1ccc(S(=O)(=O)NC(=O)c2ccccc2)cc1 | 6.13% [at 25.7 µM] (inactive) | 
27 | CCCCCCCCCCCCOS(=O)(=O)O | -5.88% (inactive) | 
28 | CCCOC(=O)c1ccccc1 | 16% (inactive) | 
29 | COc1ccccc1O | -18.5% (inactive) | 
30 | CCCCN(CCCC)CCCOC(=O)c1ccc(N)cc1 | -15.5% [at 25.7 µM] (inactive) | 
31 | COc1cc(C(=O)N2CCOCC2)cc(OC)c1OC |  | inactive
32 | Cc1cccc(Nc2cc(Cl)nc(SCC(=O)O)n2)c1C | -3.3% (inactive) | 
33 | O=c1[nH]c(=O)c2[nH]c(=O)[nH]c2[nH]1 | -0.828% (inactive) | 
34 | CCCCc1ncc(/C=C(\Cc2cccs2)C(=O)O)n1Cc1ccc(C(=O)O)cc1 | 13.4% (inactive) | 
35 | O=C1NC(=O)[C@@]2(CCOc3ccc(F)cc32)N1 | -15.9% (inactive) | 
36 | O=C(CCCN1CCN(c2ccccn2)CC1)c1ccc(F)cc1 | 22.8% (inactive) | 
37 | CC(C)(C)C(=O)NCCCC(=O)O | 21.7% (inactive) | 
38 | O=C(O)COc1nn(Cc2ccccc2)c2ccccc12 | 28.6% (inactive) | 
39 | C[C@]12C[C@H](O)[C@H]3[C@@H](CCC4=CC(=O)CC[C@@]43C)[C@@H]1CC[C@@H]2C(=O)CO | -18.4% (inactive) | 
40 | c1ccc(CN(CC2=NCCN2)c2ccccc2)cc1 | -9.13% (inactive) | 
